{
  "source": "PubChem BioAssay (EPA / NIEHS)",
  "note": "Calls of active or inactive are those of the source. Rule for the calls: active = hit-call score of the fitted dose curve at least 0.9, where 1 is the maximum; inactive = score below 0.9.",
  "data": [
    {"assay": "ATG_GLI_CIS: Attagene CIS-FACTORIAL HepG2 Assay for human Zinc Finger Protein GLI1 (AID 2282945)", "conditions": "HepG2, Attagene cis-factorial reporter mRNA, GLI element; actives raise or lower the signal", "description": "ATG_CIS is a cell-based, multiplexed-readout assay that uses HepG2, a human liver cell line, with measurements taken at 24 hours after chemical dosing in a 24-well plate.ATG_GLI_CIS is one of 52 assay component(s) measured or calculated from the ATG_CIS assay. It is designed to make measurements of mRNA induction, a form of inducible reporter, as detected with fluorescence intensity signals by Reverse transcription polymerase chain reaction (RT-PCR) and Capillary electrophoresis technology.Data from the assay component ATG_GLI_CIS was analyzed into 1 assay endpoint. This assay endpoint, ATG_GLI_CIS, was analyzed with bidirectional fitting relative to DMSO as the negative control and baseline of activity. Using a type of inducible reporter, measures of mRNA for gain or loss-of-signal activity can be used to understand the reporter gene at the transcription factor-level as they relate to the gene GLI1. Furthermore, this assay endpoint can be referred to as a primary readout, because this assay has produced multiple assay endpoints where this one serves a reporter gene function. To generalize the intended target to other relatable targets, this assay endpoint is annotated to the dna binding intended target family, where the subfamily is zinc finger.\nHuman liver HepG2 cells are transiently transfected with multiple reporter transcription units (MRTUs) in 6-well plates using FuGene 6 reagent (Roche; 3 ml FuGene/1 mg DNA). The MRTU constructs are regulated by a cis-regulating element (promoter). […] A major difference between the CIS and TRANS system is that in CIS activities of endogenous TFs are measured, whereas the TRANS assay evaluates changes in activities of exogenous, chimeric NR-Gal4 proteins. […] At the end of 24 hour incubation, total RNA was isolated using TriZol reagent (Invitrogen). The isolated RNA is then reverse-transcribed using oligo(dT) primer and Mo-MLV reverse transcriptase (Invitrogen) with DNAse I (Ambion) treatment for 30 min. The one-tenth of the produced cDNA was amplified by PCR using Taq DNA polymerase (Invitrogen) and two reporter sequence-specific primers. The PCR products were fluorescently labeled by primer extension with 6-arboxyfluorescein (6-FAM) 5'-labeled reporter sequence-specific primer (2 min at 95 C, 20 s at 68 C and 10 min at 72 C) and these products were digested with 5U of HpaI (New England Biolabs) for 2h at 37 C. The fragments were purified using Qiaquick PCR columns (Qiagen), analyzed on an ABI 3130xL genetic analyzer (Applied Biosystems) with peak positions identified by using a set of X-rhodamine (ROX)-labeled MapMarker1000 molecular weight standards (BioVentures). The raw capillary electrophoresis data was processed using Attagraph software (Attagene).", "values": [
      {"smiles": "[Cl][Sb]([Cl])[Cl]", "outcome": "inactive"},
      {"smiles": "CCCCCc1cc(O)cc(O)c1", "outcome": "inactive"},
      {"smiles": "C=CCc1ccc(OC(=O)Cc2ccccc2)c(OC)c1", "outcome": "inactive"},
      {"smiles": "O=[N+]([O-])c1ccc(Cl)cc1", "outcome": "inactive"},
      {"smiles": "[CH3][Sn]([CH3])([Cl])[Cl]", "outcome": "inactive"},
      {"smiles": "CC1(C)C(=O)NC(=O)NC1=O", "outcome": "inactive"},
      {"smiles": "Nc1ccccc1C(=O)OCCc1ccccc1", "outcome": "inactive"},
      {"smiles": "CCC(C)c1cc([N+](=O)[O-])cc([N+](=O)[O-])c1OC(=O)C=C(C)C", "note": "(stereo not given)", "AC50": "24.8 µM (active)"},
      {"smiles": "O=C1Nc2ccc(Cl)cc2C(c2ccccc2)=NC1O", "note": "(stereo not given)", "outcome": "inactive"},
      {"smiles": "O=CNC(N1CCN(C(NC=O)C(Cl)(Cl)Cl)CC1)C(Cl)(Cl)Cl", "note": "(stereo not given)", "outcome": "inactive"},
      {"smiles": "C=CC(=O)OCC(CC)CCCC", "note": "(stereo not given)", "outcome": "inactive"},
      {"smiles": "CNC(=O)Oc1cc(C)c(SC)c(C)c1", "outcome": "inactive"},
      {"smiles": "CC(=O)C=Cc1ccccc1", "outcome": "inactive"},
      {"smiles": "O=P1(NCCCl)OCCCN1CCCl", "note": "(stereo not given)", "outcome": "inactive"},
      {"smiles": "C=C(Cl)Cl", "outcome": "inactive"},
      {"smiles": "C=CC(=O)OCCO", "outcome": "inactive"},
      {"smiles": "CCC[N+](=O)[O-]", "outcome": "inactive"},
      {"smiles": "COc1cc(OC)c(OC)cc1C=O", "outcome": "inactive"},
      {"smiles": "CC(=O)/C=C/c1ccccc1", "outcome": "inactive"},
      {"smiles": "CC1OC(C)OC(C)O1", "note": "(stereo not given)", "outcome": "inactive"},
      {"smiles": "CC(C)CCCCCCCOC(=O)c1ccccc1C(=O)OCCCCCCCC(C)C", "outcome": "inactive"},
      {"smiles": "O=C(O)CCl", "outcome": "inactive"},
      {"smiles": "S=c1[nH]c2ccccc2[nH]1", "outcome": "inactive"},
      {"smiles": "O=C(NCNC(=O)NC1C(=O)NC(=O)N1CO)NC1C(=O)NC(=O)N1CO", "note": "(stereo not given)", "outcome": "inactive"},
      {"smiles": "C[N+](C)(C)CC(=O)[O-]", "outcome": "inactive"},
      {"smiles": "N#CCNCC#N", "outcome": "inactive"},
      {"smiles": "CC(C)COP(=O)(OCC(C)C)OCC(C)C", "outcome": "inactive"},
      {"smiles": "C=CC(=O)OCCCCOC(=O)C=C", "outcome": "inactive"},
      {"smiles": "c1cc(OCC2CO2)ccc1Cc1ccc(OCC2CO2)cc1", "note": "(stereo not given)", "outcome": "inactive"},
      {"smiles": "CNC(=N[N+](=O)[O-])NCC1CCOC1", "note": "(stereo not given)", "outcome": "inactive"},
      {"smiles": "CC(Cc1ccc(C(C)(C)C)cc1)CN1C[C@@H](C)O[C@@H](C)C1", "note": "(stereo not given in full)", "outcome": "inactive"},
      {"smiles": "CCc1cc(C)cc(CC)c1-c1c(OC(=O)C(C)(C)C)n2n(c1=O)CCOCC2", "outcome": "inactive"},
      {"smiles": "O=c1[nH]c(Cl)c(Cl)cc1Cl", "outcome": "inactive"},
      {"smiles": "C#CC1(O)CCCCC1", "outcome": "inactive"},
      {"smiles": "ClC1=C(Cl)[C@]2(Cl)[C@@H]3[C@@H](Cl)[C@H](Cl)C[C@@H]3[C@@]1(Cl)C2(Cl)Cl", "outcome": "inactive"},
      {"smiles": "Nc1ccc([N+](=O)[O-])cc1N", "outcome": "inactive"},
      {"smiles": "O=P(O)(Oc1ccccc1)Oc1ccccc1", "outcome": "inactive"},
      {"smiles": "CC(C)(Cl)Cl", "outcome": "inactive"},
      {"smiles": "O=C(CCl)c1ccccc1", "outcome": "inactive"},
      {"smiles": "C=CCO", "outcome": "inactive"}
    ]}
  ]
}
